Reference: PubChem BioAssay AID488969 (Vanderbilt High Throughput Screening Facility, 2010)
The full ranking holds about 110,000 compounds; the median of “z-score” is about -0.1, and the highest 2% start at about 2. This excerpt belongs to a sample that is enriched for the highest values. The source made the active and inactive calls.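 The calls were made as follows: active = z-score in the third read window above 3 or below -3; inactive = the rest.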

biological target: Metabotropic glutamate receptor 8 (Rattus norvegicus) (UniProt P70579); assay: rat mGluR8 modulators via GIRK flux, primary screen, cell-based, thallium flux, HTS (AID 488969); conditions: HEK293 rat mGluR8, GIRK (G protein-gated inwardly rectifying potassium channel) thallium flux, FluoZin2; at 10 µM; stronger effect = higher value; submaximal glutamate (EC20) added with thallium
Sequence (P70579 whole entry, looked up): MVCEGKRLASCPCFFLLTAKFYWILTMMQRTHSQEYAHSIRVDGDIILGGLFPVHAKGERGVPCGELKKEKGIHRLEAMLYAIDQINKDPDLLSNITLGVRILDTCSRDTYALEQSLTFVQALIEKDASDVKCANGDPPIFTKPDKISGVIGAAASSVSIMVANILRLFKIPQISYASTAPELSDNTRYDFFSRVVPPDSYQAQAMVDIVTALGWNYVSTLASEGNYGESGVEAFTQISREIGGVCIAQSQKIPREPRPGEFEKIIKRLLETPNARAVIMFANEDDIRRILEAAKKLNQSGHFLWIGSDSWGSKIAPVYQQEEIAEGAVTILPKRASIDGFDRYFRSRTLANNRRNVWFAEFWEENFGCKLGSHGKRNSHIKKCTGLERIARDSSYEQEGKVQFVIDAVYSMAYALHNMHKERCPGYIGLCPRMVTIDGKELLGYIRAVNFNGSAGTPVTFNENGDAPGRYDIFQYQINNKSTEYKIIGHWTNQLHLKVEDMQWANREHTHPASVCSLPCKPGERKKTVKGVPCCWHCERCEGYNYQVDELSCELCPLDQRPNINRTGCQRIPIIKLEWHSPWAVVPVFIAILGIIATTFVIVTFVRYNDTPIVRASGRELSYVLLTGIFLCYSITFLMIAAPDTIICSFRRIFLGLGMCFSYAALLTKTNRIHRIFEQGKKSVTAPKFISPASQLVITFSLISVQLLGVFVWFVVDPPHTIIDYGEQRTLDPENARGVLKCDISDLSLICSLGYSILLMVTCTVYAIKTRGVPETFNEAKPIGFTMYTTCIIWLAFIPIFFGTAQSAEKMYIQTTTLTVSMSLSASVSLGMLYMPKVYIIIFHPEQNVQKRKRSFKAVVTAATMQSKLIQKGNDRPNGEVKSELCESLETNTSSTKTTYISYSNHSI

Row | SMILES | z-score
1 | O=C(CSc1nc2ccccc2n1CCc1ccccc1)N1CCOCC1 | 2.47
2 | CSc1nnc(CSCc2ccc(Cl)cc2Cl)n1-c1ccccc1 | -0.0778
3 | Cc1ccccc1C(=O)Nc1nncs1 | -0.0319
4 | Cc1cc(C)c2oc(C(=O)Nc3nnc(C(C)C)s3)cc(=O)c2c1 | -0.0364
5 | CCCCNC(=S)NNC(=O)c1csc(C)c1C | 0.0325
6 | CC(C)NC(=O)CCCn1c(=S)[nH]c2cc3c(cc2c1=O)OCO3 | 0.566
7 | COCc1nnc(NC(=O)CCSc2ccccc2)s1 | -0.0854
8 | NC(=S)N/N=C/c1ccc(-c2cc(Cl)cc(Cl)c2)o1 | 0.987
9 | CCNC(=O)C1CCCN1S(=O)(=O)c1ccc(OC)cc1 (stereo not given) | 0.787
10 | Cc1ccccc1C(=O)NC(=S)NCC(=O)c1ccccc1 | -0.0957
11 | Cc1cc2nc(-c3ccco3)cc(C(F)(F)F)n2n1 | 0.0437
12 | Cc1ccc(OCC(O)Cn2c(=N)n(CCN3CCCCC3)c3ccccc32)cc1 (stereo not given) | 4.9 (active)
13 | O=C(CN1CCN(C(=S)NC2CCCC2)CC1)Nc1ccc(Oc2ccccc2)cc1 | -0.13
14 | COC(=O)c1cc(NC(=O)c2ccoc2C)cc(C(=O)OC)c1 | 4.89 (active)
15 | COc1ccccc1/C=C/C(=O)NCC(=O)N/N=C/c1cccnc1 | 0.376
16 | Cc1ccc(-n2c(Cc3cccn3C)nnc2SCC(=O)N2CCN(c3ccccc3)CC2)cc1 | -0.835
17 | C/C(=N\NC(=S)Nc1ccc(F)cc1)c1ccc2c(c1)OCCO2 | 6.87 (active)
18 | O=C(N1CCOCC1)C12CC3CC(C1)CC(C(=O)N1CCOCC1)(C3)C2 | 0.153
19 | O=c1c(-c2ccccc2)nc(-c2ccccc2)cn1O | 2.86
20 | CCCSc1nnc(-c2cnn(-c3ccccc3)c2-n2cccc2)n1C | -0.0552
21 | O=C(CSc1nc2ccccc2[nH]1)Nc1ccc2c(c1)CCC2 | -0.809
22 | O=C(Nc1cccnc1)Nc1ccccc1Cl | 0.0762

Row | SMILES | z-score
23 | O=C(NC(=S)Nc1ccc(CN2CCOCC2)cc1)c1ccc([N+](=O)[O-])cc1 | 0.649
24 | Cc1cccc(-n2nc3c([n+]2[O-])CCc2nonc2-3)c1C | -0.912
25 | COC(=O)c1cccc(NC(=S)Nc2cccc(Cl)c2Cl)c1 | 2.5
26 | O=C(CSc1ccc(-c2ccco2)nn1)c1ccccc1 | 7.29 (active)
27 | COc1ccc2nc(N3C(=O)/C(=C/c4ccc(Cl)cc4)NC3=S)sc2c1 | 6.84 (active)
28 | Cc1ccc(S(=O)(=O)/N=S(/C)c2ccccc2)cc1 (stereo not given) | 0.693
29 | O=C(CCCOc1ccc(Cl)cc1Cl)N/N=C\C1CCCCC1 | -0.118
30 | CCC(Sc1n[nH]c(=O)[nH]c1=O)C(=O)OCc1ccccc1 (stereo not given) | 0.193
31 | O=C(Nc1ccc2c(c1)OCO2)N1CCN(c2ccccc2Cl)CC1 | -0.291
32 | CN(C)S(=O)(=O)c1cccc(NC(=O)Cc2ccc(Cl)cc2)c1 | 4.58 (active)
33 | O=C(O)c1cc([N+](=O)[O-])ccc1N1CCCCC1 | -0.123
34 | O=C1Cc2ccccc2Sc2ccc(Cl)cc21 | -0.097
35 | O=C(C1CCN(S(=O)(=O)c2cccnc2)CC1)N1CCN(C2CCCC2)CC1 | -0.318
36 | CCC1CCCCN1CCCn1c(=S)[nH]c2ccccc2c1=O (stereo not given) | 7.04 (active)
37 | CS(=O)(=O)Nc1ccc(C(=O)NCCC2=CCCCC2)cc1 | 1.28
38 | O=C(Nc1ccc(C(=O)N2CCCCC2)cc1)c1ccc(Br)cc1 | 1.09
39 | CCOc1ccc(Cl)cc1/C=N/O | -0.395
40 | CC(=O)Nc1ccc(Sc2ncccc2C(=O)Nc2cc(Cl)cc(Cl)c2)cn1 | 0.0331
41 | CNC(=O)C1CC(=O)N(c2ccc(C)cc2)C1 (stereo not given) | 0.338
42 | COc1ccc(NC(=O)CCC(=O)N/N=C/c2ccc([N+](=O)[O-])s2)cc1 | -0.189
43 | CC(C)N=c1scc(-c2ccco2)n1/N=C/c1ccc(O)c(O)c1 | 1.68
44 | O=Cc1cn(-c2ccccc2)nc1-c1ccc2c(c1)OCCO2 | -1.11

Row | SMILES | z-score
45 | Cc1ccccc1NCc1ccc(O)c2ncccc12 | 0.65
46 | Nc1nonc1C(=O)NCCNCc1cc(Br)ccc1OCc1ccccc1F | 4.61 (active)
47 | COc1ccc2nc(C(F)(F)C(F)(F)F)c(C#N)c(N)c2c1 | -0.334
48 | Brc1ccc(-c2cn3c(n2)CCc2ccc4cccnc4c2-3)cc1 | 0.098
49 | CCc1cc2c(N=Nc3c(O)[nH]c4ccccc34)ncnc2s1 | -0.149
50 | O=c1oc(-c2ccco2)nc2ccccc12 | -0.973
51 | O=C(O)C1C2C=CC(C2)C1C(=O)NCCc1ccccc1 (stereo not given) | -0.122
52 | Cc1ccc2oc(=O)c(/C=C(\O)c3sc(C)nc3C)nc2c1 | -0.168
53 | COc1ccc(NC(=O)CCS(=O)(=O)c2ccccc2)c(OC)c1 | 0.256
54 | O=C(c1cnn2c(C(F)(F)F)cc(-c3ccccc3)nc12)N1CCCc2ccccc21 | -0.322
55 | COc1ccc(Oc2nc(C(F)(F)F)nc3ccccc23)cc1 | -0.576
56 | O=C(O)Cn1c(SCc2cccc3ccccc23)nc2ccccc21 | 1.11
57 | Cc1oc2c(C)c3oc(=O)c4c(c3cc2c1C)CCC4 | -0.532
58 | C=CCNc1cnn(CC(C)=O)c(=O)c1Br | -0.0909
59 | CC(C)CC(C(=O)O)N(Cc1ccccc1)Cc1ccccc1 (stereo not given) | -0.132
60 | C/C(=N\NC(=O)c1csc(C)c1C)c1ccco1 | 0.816
61 | Cc1ccc(-c2ccc(SCC(=O)c3ccccc3)nn2)cc1 | 0.138
62 | O=C(c1cccs1)N(C(=O)c1cccs1)c1ccc(Br)cn1 | 2.26
63 | COCCCNCCCOc1ccc(Cl)cc1Br | 3.75 (active)
64 | COc1cc2[nH]c(=S)n(Cc3ccco3)c(=O)c2cc1OC | -0.209
65 | O=C(CN1C(=O)/C(=C\c2cccc(F)c2)Oc2ccccc21)N1CCN(c2ccccn2)CC1 | 0.117
66 | Cc1ccc2c(c1)C1CCCC3C1N2CC(=O)N3Cc1ccccc1 (stereo not given) | -0.338

Row | SMILES | z-score
67 | CCOc1cc(C=O)c(Br)cc1OC1CCCC1 | 0.0863
68 | CC(=O)CN1Cc2ccccc2/C1=N\C(=O)Nc1ccccc1 | 3.19 (active)
69 | S=c1[nH]c2ccc(Cl)cc2[nH]1 | 0.488
70 | COc1ccc(-c2nc(CS(=O)(=O)CC(=O)NCCc3cc(OC)ccc3OC)c(C)o2)cc1 | -0.299
71 | CCOC(=O)c1c(NC(=O)c2noc3c2CCCC3)sc(C)c1C | -0.285
72 | Cc1cccc(N(C)C(=O)c2coc(=O)c3ccccc23)c1 | -0.042
73 | CCCCn1c(S(=O)(=O)O)nc2ccccc21 | -0.0451
74 | CN1C2C=C3C(C#N)=C(N)C(C#N)(C#N)[C@@H](c4cccs4)C3C1CC2 (stereo not given in full) | 2.54
75 | O=C(CSc1nc(-c2ccco2)cc(C(F)(F)F)n1)NCCc1ccccc1 | 0.104
76 | CCCCN(CCCC)C(=S)NC(=O)C(C)(C)C | 5.35 (active)
77 | Cc1cc(NC(=O)c2cc3ccccc3oc2=O)no1 | 0.0723
78 | C/C(=N\NC(=O)c1ccccc1O)c1ccc(Br)s1 | 2.99
79 | N#Cc1ccc(N2CCc3ccccc3C2)c([N+](=O)[O-])c1 | 0.175
80 | COc1cccc(NC(=O)COC(=O)c2c3c(nc4ccccc24)CCC(C)C3)c1 (stereo not given) | -0.604
81 | CC(C)C(c1nnnn1Cc1ccco1)N1CCN(C2CCCC2)CC1 (stereo not given) | -0.255
82 | CCCC(=O)Nc1cc(C)c(NC(=O)C23CC4CC(CC(C4)C2)C3)cn1 | 0.0448
83 | O=C(/C=C/c1ccc2c(c1)OCCCO2)c1ccc2ccccc2c1O | 0.573
84 | O=C(CCCn1c(=S)[nH]c2cc3c(cc2c1=O)OCO3)N1CCN(c2ccc(F)cc2)CC1 | -0.237
85 | C/C(=N\NC(=S)NCc1ccccc1)c1ccc2ccccc2c1 | 2.12
86 | Cn1c(-c2ccccc2O)cc2ccccc21 | 0.085
87 | CCOc1ccc(-c2nc(-c3ccncc3)no2)cc1OCC | 2.12
88 | COC(=O)c1ccccc1NC(=S)NC(=O)C1CC1 | -0.189

Row | SMILES | z-score
89 | COc1ccc(Nc2cc(C)nc3ccccc23)cc1 | 2.44
90 | O=C(CNC(=O)c1cccc(F)c1)N/N=C/c1cccc([N+](=O)[O-])c1 | -0.00152
91 | CCNC(=S)Nc1nc2c(cc1C(=O)OCC)CCCC2 | 8.73 (active)
92 | COc1ccc(-c2c[n+]3c4n2CCCCC4=C(c2ccccc2)C3)cc1 | 2.82
93 | O=C(CN1CCOCC1)Nc1ccccc1C(=O)O | -0.257
94 | CCCc1nc2ccccc2c(=O)n1/N=C/c1c(C)[nH]n(-c2ccc(C)cc2)c1=O | 1.38
95 | CCOc1ccc(NC(=O)CSCC(=O)O)cc1 | -0.178
96 | COC(=O)CN1C(=O)CSc2ncccc21 | 0.767
97 | CCN(CC)C(=O)COc1ccc2oc(C)c(C(=O)OC(C)C)c2c1 | -0.537
98 | O=C(Nc1nnc(-c2ccc(Cl)cc2)o1)c1ccccc1Br | 5.35 (active)
99 | Cc1ccccc1OCC(O)Cn1c(=N)n(CCN2CCOCC2)c2ccccc21 (stereo not given) | 1.12
100 | CCOC(=O)C1CCCN(Cc2cccs2)C1 (stereo not given) | -0.137
101 | COc1ccc(-c2nnnn2C)cc1S(=O)(=O)NCCc1ccccc1 | 1.29
102 | N#Cc1cc(Oc2cccnc2)c(Oc2cccnc2)cc1C#N | 0.18
103 | COc1ccc(Br)cc1CN1CCCCCCC1 | 0.169
104 | O=C(NC1CCCCCC1)C1c2ccccc2C(=O)N1CCCN1CCOCC1 (stereo not given) | -0.316
105 | CC(=O)Nc1ccc([N+](=O)[O-])cn1 | -0.229
106 | COC(=O)c1sccc1NC(=O)CSc1ccccc1NS(=O)(=O)c1ccc(F)cc1 | 0.941
107 | Cc1cccc(-n2cc(-c3ccc([N+](=O)[O-])cc3)[nH]c2=S)c1 | 0.401
108 | CCCC(=O)NC(=S)Nc1ccccc1C(=O)OC | 0.0764
109 | COc1cccc(C2CC(c3ccc(Cl)cc3)n3nc(N)nc3N2)c1 (stereo not given) | 0.802
110 | CCNC(=S)N/N=C1\C(=O)c2cccc3cccc1c23 | 12.9 (active)
